Records with an inconclusive call do not appear. A call without a number means that no potency is given here. The source made the active and inactive calls. Calls follow the shape of the dose curve; as a rule, active = well fitted curve in either direction with a large enough effect; inconclusive = small, poorly fitted or top-dose-only effect; inactive = no such curve, though single readings can be large or run the other way.
Potency is read from the fitted curve at half-maximal effect.

The target of the test is Lysosomal alpha-glucosidase (Homo sapiens) (UniProt P10253). Nature of the test: Confirmation of Inhibitors and Activators of Human alpha-Glucosidase From Spleen Homogenate.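 As to potency: fluorescence of 4-methylumbelliferone released from a fluorogenic glucopyranoside substrate at pH 5.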 The following applies: alpha-glucosidase enzyme activity; series mostly up to 60.5 µM. A digest of the protocol:
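Compounds titrated against spleen-homogenate alpha-glucosidase, pH 5.0, 1 mM 4-MU-glucoside substrate, 37 C for 40 min. Fluorescence after pH 10 stop, normalised to no-enzyme and enzyme controls; Hill-equation AC50.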
As to `O=S(=O)(c1ccccc1Br)N1CCOCC1`, the Potency entry is “inactive”.

As for `CC(=O)c1cccc(S(=O)(=O)N2CCOCC2)c1`, the Potency entry was “inactive”.

As to `COc1ccc(CCn2c3c(c(=O)[nH]c2=S)CN(C)CN3)cc1OC`, the Potency was 31.6 µM (active). With `Cc1ccc(-n2c3c(c(=O)[nH]c2=S)C(C(F)(F)F)(C(F)(F)F)NC(=O)N3)cc1`, the Potency entry is “inactive”. In the case of `O=C(O)C[C@@H]1C(=O)O[C@@H]2C(COC(=O)c3cc(O)c(O)c(O)c3)O[C@@H](OC(=O)c3cc(O)c(O)c(O)c3)[C@@H](OC(=O)c3cc(O)c(O)c4c3[C@H]1[C@H](O)C(=O)O4)[C@H]2OC(=O)c1cc(O)c(O)c(O)c1` (stereo partly specified) it was “inactive”; in that of `CN(C(=O)N1CCN(S(=O)(=O)c2ccccc2)CC1)c1ccccc1`, “inactive”; in that of `CC(C)(C)OC(=O)NCCCC[C@H](NC(=O)c1nc[nH]c1C(=O)NCc1ccccc1)C(=O)OC(C)(C)C`, “inactive”. As to `O=S(=O)(c1ccccc1F)N1CCOCC1`, the Potency entry was “inactive”. Next, `CCOC(=O)C(CC)(CCC(=O)O)c1csc(Nc2ccc(C)cc2)n1` (stereo unspecified): “inactive”; `CCCc1cc(-c2nc(N)ncc2-c2ccc3c(c2)OCCCO3)c(O)cc1OC`: “inactive”; `CN(C)N=C1c2cc(S(=O)(=O)N3CCOCC3)ccc2-c2ccc(S(=O)(=O)N3CCOCC3)cc21`: “inactive”.

For `c1ccc(-n2c(-c3cccs3)nc3nc4ccccc4nc32)cc1`, the Potency entry is “inactive”.

For `OC[C@H]1NC[C@@H](O)[C@@H]1O`, the Potency entry is “inactive”.

`COc1ccc(C(=O)NC2(C(F)(F)F)C(=O)Nc3c2c(=O)[nH]c(=O)n3CCc2ccc(OC)c(OC)c2)cc1` (stereo unspecified): the Potency result was “inactive”. On to `CC(C)Cn1c(SCC(=O)N2CCCCC2)nc2ccccc2c1=O`, for which the Potency entry is “inactive”.

`COc1cccc(S(=O)(=O)N2CCOCC2)c1`: the Potency result is “inactive”. Turning to `CC(=O)c1ccc(S(=O)(=O)N2CCOCC2)cc1`, the Potency result is “inactive”. As for `CCCN1CNc2c(c(=O)[nH]c(=S)n2CCc2cccc(C)c2)C1`, the Potency was 35.5 µM (active).

For the compound `CCCn1c(N)c(CC)c(=O)[nH]c1=O`, the Potency entry is “inactive”. Next, `COC(=O)c1cccc(S(=O)(=O)N2CCOCC2)c1`: “inactive”.

For `CCC(C)N1CNc2c(c(=O)[nH]c(=S)n2-c2cccc(C)c2)C1` (stereo unspecified), the Potency entry was “inactive”. In the case of `Cc1csc(-c2cc3ccccc3oc2=O)n1` it was 31.6 µM (active); in that of `Cc1nnc(SCC(=O)Nc2nsc(-c3ccc(C(C)(C)C)cc3)n2)s1`, “inactive”; in that of `COc1ccc(/C=C/c2nnc(NC(C)=O)s2)cc1`, “inactive”. Next, `Cc1nc(SCC(=O)N2CCN(c3ccccc3)CC2)c2oc3ccccc3c2n1`: “inactive”; `O=C1Cc2cc(S(=O)(=O)N3CCN(c4ccc(CO)cc4)CC3)ccc2N1`: 25.9 µM [inhibitor] (active); `O=C1Cc2cc(S(=O)(=O)N3CCN(c4ccc(O)cc4)CC3)ccc2N1`: 6.68 µM [inhibitor] (active). Next, `CCCCn1c(CN2CCN(c3cccc(Cl)c3)CC2)nc2c1c(=O)n(C)c(=O)n2C`: “inactive”; `COc1ccc(-c2cc(=O)c(C(=O)c3ccc(C)cc3)n[nH]2)cc1`: “inactive”. On to `Cc1[nH]n(C(N)=S)c(=O)c1N=Nc1ccc2ccccc2c1`, for which the Potency entry is “inactive”.

As to `Cc1c(C#N)c(N)nc2c3c(sc12)NC(=O)CC3c1ccc(Cl)cc1` (stereo unspecified), the Potency entry was “inactive”. Next, `CCCN1CNc2c(c(=O)[nH]c(=S)n2CCc2cccc(OC)c2)C1`: 15.8 µM (active); `Cc1ccc(-c2nc(-c3cc4cc(Cl)ccc4oc3=O)sc2C)cc1`: “inactive”; `Cc1cccc(S(=O)(=O)c2c(N)n(-c3ccccc3)c3nc4ccccc4nc23)c1`: “inactive”. Next, `Cc1ccc(S(=O)(=O)N2CCN(C(=O)CSc3nc4ccccc4c(=O)[nH]3)CC2)c(C)c1`: “inactive”; `Cc1cccc2cc3c(NC(=O)c4ccccn4)nn(C)c3nc12`: “inactive”.

Source of the values: PubChem BioAssay AID2113 (National Center for Advancing Translational Sciences (NCATS), 2009).
